Data taken from PubChem BioAssay (NCI).
About 83,000 compounds went through this panel and 20% of them were active in at least one assay; those are over-represented in the sample as a whole.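 Method: cells in 96-well plates; compound added at one concentration; 48 h incubation; percent growth measured; values under 10 scored active.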 Values without a mark were called inactive. The source made the active and inactive calls.

Legend:
Experiment in all cases: NCI-60 one-dose screen, 48 h (100 = growth as untreated, 0 = no growth, -100 = all killed)
Conditions in all cases: 10 µM unless noted
NCI-H23 lung = system: NCI-H23 lung
NCI-H226 lung = system: NCI-H226 lung
NCI-H322M lung = system: NCI-H322M lung
HOP-62 NSCLC = system: HOP-62 NSCLC
NCI-H460 lung = system: NCI-H460 lung
HOP-92 NSCLC = system: HOP-92 NSCLC
NCI-H522 lung = system: NCI-H522 lung
A549/ATCC NSCLC = system: A549/ATCC NSCLC
786-0 renal = system: 786-0 renal
COLO 205 colon = system: COLO 205 colon
DU-145 prostate = system: DU-145 prostate
K-562 leukemia = system: K-562 leukemia
MALME-3M melanoma = system: MALME-3M melanoma
MDA-MB-231 breast = system: MDA-MB-231 breast
RXF 393 renal = system: RXF 393 renal
SF-268 CNS = system: SF-268 CNS
SF-295 CNS = system: SF-295 CNS
SF-539 CNS = system: SF-539 CNS
UACC-257 melanoma = system: UACC-257 melanoma
M14 melanoma = system: M14 melanoma

| SMILES | growth (NCI-H23 lung) | growth (NCI-H226 lung) | growth (NCI-H322M lung) | growth (HOP-62 NSCLC) | growth (NCI-H460 lung) | growth (HOP-92 NSCLC) | growth (NCI-H522 lung) | growth (A549/ATCC NSCLC) | growth (786-0 renal) | growth (COLO 205 colon) | growth (DU-145 prostate) | growth (K-562 leukemia) | growth (MALME-3M melanoma) | growth (MDA-MB-231 breast) | growth (RXF 393 renal) | growth (SF-268 CNS) | growth (SF-295 CNS) | growth (SF-539 CNS) | growth (UACC-257 melanoma) | growth (M14 melanoma) |
| --- | --- | --- | --- | --- | --- | --- | --- | --- | --- | --- | --- | --- | --- | --- | --- | --- | --- | --- | --- | --- |
| O=C(c1ccccc1)N(CCCl)C(=O)N(CCCl)C(=O)c1ccccc1 | 93.7% | 93.7% | 90.2% | 91.5% | 108% | 62.3% | 85.7% | 95.7% | 103% | 99.9% | 109% | 95.5% | 95.2% | 82.1% | 104% | 102% | 81.6% | 94.7% | 101% | 101% |
| NC(=Nc1nc(-c2ccccn2)cc2ccccc12)c1ccccn1 | -90.1% (active) | 21.4% | 21.6% | 8.21% (active) | 1.13% (active) | -2.84% (active) | 36.3% | -54.2% (active) | 3.78% (active) | 6.29% (active) | 1.76% (active) | -22.8% (active) | 19% | 47.8% | 1.1% (active) | 13.1% | 17.9% | -18.6% (active) | -4.44% (active) | -55% (active) |
| CN=C(N)N/N=C(\C)c1ccc2c(c1)Cc1ccccc1-2 | 10.7% | -39.1% (active) | -85% (active) | -73.3% (active) | -97.9% (active) | -8.45% (active) | 12.2% | -66.4% (active) | -77.9% (active) | -100% (active) | -85.9% (active) | -81.5% (active) | -85% (active) | -67.5% (active) | -28.4% (active) | -44.2% (active) | -51.9% (active) | – | -70.3% (active) | -96.1% (active) |
| CC(O)C(O)C(O)C(O)C(O)C(=O)NNc1ccccc1 (centres undefined) | 96.1% | 94.3% | 76.1% | 72.4% | 100% | 95.2% | 66.8% | 90.9% | 103% | 94.2% | 96.4% | 67.7% | 105% | 81.1% | 119% | 87.4% | 86.4% | 92.7% | 100% | 85% |
| S=C(S)OCN1CCOCC1 | 93.8% | 97% | 98% | 108% | 90.3% | 86.4% | 1.59% (active) | 91.6% | 108% | 20.7% | 86% | 77.3% | 87.5% | 116% | 107% | 97.9% | 95.6% | 101% | 42.6% | 77.4% |
| COC(=O)Nc1nc2ccc(C3(c4ccc(F)cc4)OCCO3)cc2[nH]1 | 47.4% | 63.9% | 51.7% | 35.8% | 10.4% | 41.1% | -37.2% (active) | 21.7% | 51% | 0.171% (active) | 12.2% | 9.31% (active) | 31.1% | 30.3% | 0.251% (active) | 50.5% | 4.04% (active) | -13.9% (active) | 45.5% | 23.3% |
| CN(C)CCSC1=Nc2ccc(Cl)cc2C(c2ccccc2Cl)N(C)C1 (centres undefined) | 90% | 52.4% | 58.7% | 55.9% | 78.7% | 51.4% | 71.8% | 78% | 65.2% | 70.4% | 94.2% | 47.9% | 58.8% | 51.1% | 104% | 86.3% | 59.7% | 58% | 72.3% | 60.3% |
| NCCCN(CCCN)CCCNCc1c2ccccc2c(CNCCCN(CCCN)CCCN)c2ccccc12 | 92.2% | 87.2% | 84.4% | 87.2% | 93.9% | 95.9% | 89.7% | 95.2% | 99.1% | 95.9% | 100% | 83.3% | 51.7% | 102% | 98.4% | 88.7% | 100% | 91.8% | 93.2% | 98.8% |
